Compound activity deposited in PubChem by National Center for Advancing Translational Sciences (NCATS).
D2 PAM-1 – human D2 receptor positive allosteric modulation; P14416; 360,000 compounds, 0.23% hits; potentiation, % (concentration not given with the values); DiscoveRx D2 beta-arrestin cells, luminescence, 90 min; 100% = 57 uM dopamine signal; in the data active = potentiation above about 50%
Target sequence (P14416 whole entry, looked up): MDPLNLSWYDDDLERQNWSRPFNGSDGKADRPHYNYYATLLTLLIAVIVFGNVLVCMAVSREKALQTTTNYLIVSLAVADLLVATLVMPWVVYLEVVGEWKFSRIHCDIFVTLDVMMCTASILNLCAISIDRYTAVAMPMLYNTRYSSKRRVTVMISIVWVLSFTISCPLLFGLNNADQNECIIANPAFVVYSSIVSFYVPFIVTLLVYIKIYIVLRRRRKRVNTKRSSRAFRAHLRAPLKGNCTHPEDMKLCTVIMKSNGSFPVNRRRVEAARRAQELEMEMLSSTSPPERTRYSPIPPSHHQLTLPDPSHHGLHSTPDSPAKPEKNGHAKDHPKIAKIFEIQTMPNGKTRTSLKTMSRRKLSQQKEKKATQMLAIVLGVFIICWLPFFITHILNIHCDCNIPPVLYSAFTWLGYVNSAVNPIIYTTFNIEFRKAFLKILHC
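D2 cells co-treated with compound plus 50 nM dopamine (EC20) for 90 min at 37 deg C to detect potentiation. Beta-arrestin recruitment was read as enzyme-fragment luminescence after 1 h at ambient temperature. Full response was set by 57 uM dopamine.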
D2 antag – antagonists of human D2 dopamine receptor; P14416; HEK293 TREx D2 cells, calcium flux, dopamine EC80; inhibition, % at 10 µM; 340,000 compounds, 2% hits; AID 485344; in the data active = inhibition above about 30%; inactive = below that, where a call was filed
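Inhibition of EC80 dopamine-driven calcium flux, recorded kinetically, defines activity here; cells are a tetracycline-induced HEK293 T-REx line expressing force-coupled D2.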
D2 ag-1 – activates the human D2 dopamine receptor | activation, % (no concentration beside the values) | 360,000 compounds, 0.084% hits | DiscoveRx PathHunter D2 beta-arrestin, luminescence, 90 min; 100% = 57 uM dopamine signal | P14416; in the data active = activation above about 40%
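DiscoveRx PathHunter D2 beta-arrestin cells (2,100/well) attached overnight, then compound-stimulated 90 min at 37 C in HBSS/10 mM HEPES/0.1% Tween-20 buffer; beta-galactosidase complementation read by luminescence after 1 h at ambient temperature. Dopamine 57 uM final (EC100) as control.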
D2 PAM-2 – D2 dopamine receptor (human) potentiation. P14416. HEK293 T-REx D2, calcium flux, EC20 dopamine potentiation. potentiation, % at 10 µM. 340,000 compounds, 0.34% hits. AID 485347;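 active = potentiation over 3 SD above the plate norm, cut at about 30% in these data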
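Calcium flux readout, no-wash dye, 1 read/s. Inducible HEK293 Trex D2 line, overnight 30 C. Compound alone 180 s (agonist flags), then EC20 dopamine, another 180 s to score potentiation.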
D2 ag-2 – D2 dopamine receptor (human) agonism; AID 485358; activation, % at 2 µM; 340,000 compounds, 0.53% hits; P14416; HEK293 T-REx D2 cells, calcium flux agonist mode;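 active = activation over 3 SD above normal in the single-dose calcium agonist read, cut at about 30% in these data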
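In this primary screen, compounds producing a positive calcium signal within 180 s of addition to tetracycline-induced, force-coupled HEK293 Trex D2 cells are flagged; cells are dye-loaded with a no-wash calcium kit beforehand.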
Large screens that a line does not name were inactive. Only some compounds are listed: those with a hit (about 2.4% of all), similar ones and a draw of the others.

CCOC(=O)c1c(NC(=O)c2nc(S(C)(=O)=O)ncc2Cl)sc(C(C)=O)c1C	none (no result: D2 PAM-1, D2 antag, D2 ag-1)
COc1ccc(-c2cc3ccccc3oc2=O)cc1NC(=O)c1ccc([N+](=O)[O-])o1	D2 PAM-1 100.7
COc1ccccc1-c1cc(C(=O)NCc2ccccc2)no1	D2 antag 81
Cc1ccc(NC(=O)N2CCCc3ccccc32)cc1C	none
CCOc1ccc(NC(=O)CCC(=O)NNC(=O)COc2ccccc2C)cc1	D2 antag 36.3
CCOC(=O)N1CCC(c2cc(=O)n3[nH]cc(C(=O)OC)c3n2)CC1	none
Cc1noc(/C=C/NCc2cccnc2)c1S(=O)(=O)N(C)CC(=O)N1CCc2ccccc21	D2 antag 57
O=C(N1CCOCC1)N1CCC(n2nnc3cc(F)ccc32)CC1	none (no result: D2 antag, D2 ag-2)
COc1cc(C)cc2oc(=O)c(CC(=O)N3CCN(C(=O)C4COc5ccccc5O4)CC3)c(C)c12 (centres undefined)	D2 antag 37
COc1ccc(CNC(=O)c2cc(-c3ccccc3OC)on2)cc1	D2 antag 91
OCCNCc1c(OCc2ccc(Cl)cc2)ccc2ccccc12	none
CCOC(=O)c1c(CN2CCOCC2)oc2ccc(OC)cc12	D2 PAM-2 31.3
CSc1ccccc1C(=O)OCC(=O)N1CCCC1=O	D2 PAM-2 52
COc1ccc([N+](=O)[O-])cc1NC(=O)C(C)N1CCCC1 (centres undefined)	D2 antag 30.7
CCCC[n+]1ccn(C2=C([O-])c3ccccc3C(=O)/C2=N\S(=O)(=O)c2ccc(Cl)cc2)c1	D2 antag 34
COc1ccc(OC)c(NC(=O)CN(C)S(=O)(=O)c2ccc(C(=O)N3CCOCC3)s2)c1	none (no result: D2 PAM-1, D2 antag, D2 ag-1)
COc1cc(C)c(Cl)c(C)c1S(=O)(=O)NCc1cccnc1	D2 PAM-2 32
Cc1cc(C)c(C#N)c(SCc2cn3ccccc3n2)n1	none
COC(=O)c1c(-c2cccs2)csc1NC(=O)c1ccc(C)cc1	none (no result: D2 PAM-1, D2 antag, D2 ag-1)
CCCN(CCC)CCCNC(=O)c1cc2c(=O)n(C)c3ccccc3c2s1	none (no result: D2 PAM-1, D2 antag, D2 ag-1)
COc1ccc(C(C)(C)C)cc1NC(=O)CCc1c(C)noc1C	D2 antag 63
CCOC(=O)CCN(c1ccccc1)S(=O)(=O)c1cc(-c2cc(C)no2)ccc1C	none (no result: D2 PAM-1, D2 antag, D2 ag-1)
CCc1ccc(-n2c(=O)c3c(C)c(C)sc3n(CC(=O)NCc3ccc(C)cc3)c2=O)cc1	none (no result: D2 PAM-1, D2 antag, D2 ag-1)
CCn1c(SCC(=O)Nc2ccc(C(=O)OC)cc2)nc2cccnc21	D2 PAM-2 35.3
O=S(=O)(c1cccc(NC(=S)Nc2ccc(Br)cc2Cl)c1)N1CCOCC1	D2 antag 37.8
COc1ccc(C(=O)NCc2ccc3c(c2)CCN3C(=O)c2ccc(C)cc2)cc1	none (no result: D2 PAM-1, D2 antag, D2 ag-1)
C=CCn1c(/N=C/c2ccc(N(C)C)cc2)nc2ccccc21	none (no result: D2 antag, D2 PAM-2, D2 ag-2)
Cc1ccc(C(=O)NCCc2csc(C)n2)cc1	D2 antag 43
COC(=O)c1ccc(-c2ccc(/C=N/N3C(=O)C4C5C=CC(C6CC56)C4C3=O)o2)cc1 (centres undefined)	none
Cc1ccc(-c2ccc(CCC(=O)O)n2C(C)C)cc1	D2 antag 32.6
Nn1c(SCCOc2ccccc2)nnc1-c1cccnc1	D2 antag 33
O=C(O)c1cc(=O)n(Cc2ccccc2)c(=O)[nH]1	none
COc1ccc(F)cc1C(=O)C1CCCN(Cc2cccn2-c2cccnc2)C1 (centres undefined)	D2 antag 74.0
O=S(=O)(c1ccccc1)N1CCCN(S(=O)(=O)c2ccccc2)CC1	none
COCCCNc1nc2c(c(=O)n(C)c(=O)n2C)n1Cc1cccc(OC)c1	D2 antag 40
COC(=O)c1ccc(/C=N\NC(=O)CC(=O)NCCc2ccccc2)cc1	none
Cc1cc(O)c2c(C)c(CC(=O)N3CCN(C(=O)C4COc5ccccc5O4)CC3)c(=O)oc2c1 (centres undefined)	none
